{
  "source": "PubChem BioAssay (NCATS)",
  "note": "Values joined by “and” are separate entries in the source; they are usually repeats but may differ in a detail not shown here. Identical values can stand only once. Records with an inconclusive call do not appear. A number with no mark means an inactive call. Active and inactive are the calls of the source. Calls come from the whole dose curve; as a rule, active = well fitted activation curve with a large enough effect; inconclusive = small, poorly fitted or top-dose-only effect; inactive = no such curve, though single readings can be large or run the other way. Peptide text beside a SMILES is read from it. * marks the point of attachment. PhAc = O=C(Cc1ccccc1)*",
  "data": [
    {"target": "Cellular tumor antigen p53 (Homo sapiens) (UniProt P04637)", "sequence (P04637 whole entry, looked up)": "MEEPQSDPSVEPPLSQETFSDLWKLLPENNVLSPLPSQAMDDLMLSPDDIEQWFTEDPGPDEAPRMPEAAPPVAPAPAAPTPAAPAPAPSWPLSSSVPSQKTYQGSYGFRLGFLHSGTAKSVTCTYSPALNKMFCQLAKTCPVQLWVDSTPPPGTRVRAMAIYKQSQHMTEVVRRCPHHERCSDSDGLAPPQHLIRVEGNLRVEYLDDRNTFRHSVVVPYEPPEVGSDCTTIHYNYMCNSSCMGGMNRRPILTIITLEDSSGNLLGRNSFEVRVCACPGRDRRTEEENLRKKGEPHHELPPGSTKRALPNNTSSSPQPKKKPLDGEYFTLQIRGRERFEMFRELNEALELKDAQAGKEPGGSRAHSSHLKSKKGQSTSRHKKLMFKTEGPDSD", "test": "Primary qHTS for small molecule compounds that upregulate eGFP-tagged delta133p53alpha (in N-terminal) cells. (AID 2060322); note: nearly all actives have a fitted effect of over 75% in size; note: potency is the fitted concentration of half-maximal effect;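 for activation: series mostly up to about 56 µM; 0% = DMSO vehicle and 100% = reference activator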", "settings": "NCI-H358 eGFP-delta133p53alpha fluorescence, 24 h; activation: stronger effect = higher value", "in_short": "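NCI-H358 cells pre-induced 24 h with 10 ng/ml doxycycline to express N-terminal eGFP-delta133p53alpha, then dosed 24 h at 37C without doxycycline; fixed, Hoechst-stained, GFP intensity by laser scanning cytometry, normalized to DMSO (0%) and 57.5 uM 5-azacytidine (100%).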", "values": [
      {"compound": "COc1ccccc1N1CCN(CCCCNC(=O)c2ccc(-c3cscn3)cc2)CC1", "activation": "4.3%"},
      {"compound": "CO[C@@H]1[C@@H](O[C@H]2O[C@@H](C)[C@H](O[C@@H]3C[C@](C)(O)[C@H](O)[C@@H](C)O3)[C@@H](N(C)C)[C@@H]2O)[C@@H](CC=O)C[C@@H](C)[C@@H](O[C@H]2CC[C@H](N(C)C)[C@H](C)O2)/C=C/C=C/C[C@@H](C)OC(=O)C[C@H]1O", "activation": "-1.43%"},
      {"compound": "CCOc1ccc(-c2nc(-c3cccc4c3CCC4NCCO)no2)cc1OCC", "note": "(stereo not given)", "activation": "-0.955%"},
      {"compound": "CC(C)Nc1nc(Nc2ccccc2)nc(-c2ccccc2)n1", "activation": "2.39%"},
      {"compound": "Cc1ccc(Cl)cc1N(CC(=O)Nc1c(F)cccc1F)S(C)(=O)=O", "activation": "0.955%"},
      {"compound": "CN1CCC(Nc2nc(Nc3ccc(Oc4ccccc4)cc3)c3c(=O)[nH]cc(Br)c3n2)CC1", "Potency": "10.7 µM (active)"},
      {"compound": "COc1cccc(-c2ccc([C@@H](Oc3cc(-c4ccc(C[C@H](N)C(=O)O)cc4)nc(N)n3)C(F)(F)F)cc2)c1", "activation": "-13.4%"},
      {"compound": "O=C(O)c1cc(N(Cc2ccc(C3CCCCC3)cc2)C(=O)c2ccc(Oc3ccccc3)cc2)ccc1O", "activation": "-2.86%"},
      {"compound": "CCCCCCOc1cc2c(cc1N(C)c1ncc(C(=O)O)cn1)C(C)(C)CCC2(C)C", "activation": "-3.82%"},
      {"compound": "CCCN1CCC[C@@H](c2cccc(S(C)(=O)=O)c2)C1", "activation": "-7.64%"},
      {"compound": "Cc1c(C(=O)NCc2cccnc2)nn(-c2ccc(Cl)cc2Cl)c1-c1ccc(Cl)cc1", "activation": "21%"},
      {"compound": "CC(C)c1nnc(-c2ccc(-c3ccccc3)nc2)n1-c1cccc2nonc12", "activation": "-5.73%"},
      {"compound": "CC1(C(=O)Nc2ccc(F)nc2)CCCN1c1nc(Nc2cc(C3CC3)[nH]n2)c2cccn2n1", "note": "(stereo not given)", "Potency": "30.1 µM (active)"},
      {"compound": "Cc1cc(-c2nncc3c(C(C)(C)C)c(OCc4ncnn4C)nn23)no1", "activation": "6.68%"},
      {"compound": "COc1ccc(C(=O)N(CCC(C)C)Cc2nc(C)c(C)n2Cc2ccccc2C)c(OC)c1", "activation": "11.5%"},
      {"compound": "Cc1nc2cc(-c3cc(F)cc(C#N)c3)ccc2s1", "activation": "-1.91%"},
      {"compound": "O=C(NS(=O)(=O)c1ccc(Br)s1)c1ccc(Cl)cc1Cl", "activation": "-12.4%"},
      {"compound": "O=C(O)Cc1ccc2oc(-c3ccc(NC(=O)/C=C/c4ccc(Br)cc4)c(F)c3)nc2c1", "activation": "25.8%"},
      {"compound": "CN(CC(=O)N(Cc1ccc(C2CCCCC2)cc1)c1ccc(C(=O)O)cc1)S(=O)(=O)c1c(F)c(F)c(F)c(F)c1F", "Potency": "6.75 µM (active)"},
      {"compound": "CC(C)C(=O)c1cn(CC(=O)COc2ccc(Oc3ccccc3)cc2)c2ccc(C(=O)O)cc12", "activation": "6.68%"},
      {"compound": "CC(C)(C#N)c1ccc(N2C(=O)OCc3cnc4ccc(-c5cnc6ccccc6c5)cc4c32)cc1", "activation": "-3.82%"},
      {"compound": "CC[C@H]1OC(=O)C[C@@H](O)[C@H](C)[C@@H](O[C@@H]2O[C@H](C)[C@@H](O)[C@H](N(C)C)[C@H]2O)[C@@H](CCN2C[C@H](C)C[C@H](C)C2)C[C@@H](C)C(=O)/C=C/C(C)=C/[C@@H]1CO[C@@H]1O[C@H](C)[C@@H](O)[C@@H](OC)[C@H]1OC", "activation": "-8.59%"},
      {"compound": "CCOC(=O)CNC(=O)[C@@H]1CCCN1C(=O)Cc1ccccc1", "note": "(PhAc-Pro-Gly-OEt)", "activation": "13.8%"},
      {"compound": "C(#Cc1cccc(CN2CCOCC2)c1)CCN1CCCCC1", "activation": "-4.3%"},
      {"compound": "COc1cc(-n2cnc3cc(-c4ccc(Cl)cc4)sc3c2=O)ccc1OCCN1CCCC1", "activation": "18.1%"},
      {"compound": "COc1ccc(C2Sc3ccccc3N(CCN(C)C)C(=O)C2OC(C)=O)cc1", "note": "(stereo not given)", "activation": "-11.5%"},
      {"compound": "COc1cc(Nc2nc3ccccc3nc2NS(=O)(=O)c2cccc(NC(=O)c3ccc(C)c(OC)c3)c2)cc(OC)c1", "activation": "10%"},
      {"compound": "CN(C)S(=O)(=O)c1ccc(NC(=S)N2CCC(C(O)(c3ccccc3)c3ccccc3)CC2)cc1", "activation": "-6.68%"},
      {"compound": "COc1cc(NC(=O)c2cc(C3CC3)on2)c(OC)cc1Cl", "activation": "-12.4%"},
      {"compound": "FC(F)(F)c1cc(C(F)(F)F)c2ccc3nc(-c4nnco4)cn3c2n1", "activation": "5.73%"},
      {"compound": "O=C(CCc1nnc2n(Cc3ccc(Cl)cc3)c(=O)c3ccccc3n12)NCCC1=CCCCC1", "activation": "4.3%"},
      {"compound": "Cn1c2ccc(F)cc2c2c(C(=O)N3CCCC3)cn(-c3ccccc3)c(=O)c21", "activation": "-5.25%"},
      {"compound": "COCc1c(Cl)ccc2c1CC[C@H]2c1ncc[nH]1", "activation": "11%"},
      {"compound": "Clc1ccccc1CNCC1CCC(CNCc2ccccc2Cl)CC1", "note": "(stereo not given)", "activation": "29.6%"},
      {"compound": "CN(C)c1nc(Cc2ccc(NC(=O)c3ccc(C(F)(F)F)cc3)cc2)nc(N(C)C)c1CC(=O)O", "activation": "-14.6% and -1.43%"},
      {"compound": "Cc1cccc2c1CC[C@H](CN1CCC(c3c(Cl)cccc3Cl)CC1)C[C@@H]2O", "activation": "11.9% and -7.16%"},
      {"compound": "Cc1cc(C)c(-c2csc(NC(=O)c3ccccc3)n2)c(C)c1", "activation": "21%"},
      {"compound": "CS(=O)(=O)Nc1ccc2oc3c(OC(F)F)ccc(C(=O)Nc4c(Cl)cncc4Cl)c3c2c1", "activation": "22%"},
      {"compound": "CN(C)CCn1cc(-c2ccc(F)cc2)c(-n2cccc2)n1", "activation": "-10.5%"},
      {"compound": "CN(C)C(=O)NC1(c2ccccc2)CCN(CCC[C@]2(c3ccc(Cl)c(Cl)c3)CCCN(C(=O)c3ccccc3)C2)CC1", "activation": "13.4%"}
    ]}
  ]
}
